PubChem BioAssay
The source made the active and inactive calls.

Assays:
[1] = compound effects on lung adenocarcinoma cell viability – A549, calcein-AM fluorescence, 48 h, basal, profiling panel (AID 1162); details: higher = more signal
[2] = compound effects on differentiated 3T3-L1 adipocyte viability – cell-based, 3T3-L1 adipocytes, calcein-AM fluorescence, 48 h, basal, profiling panel (AID 1163); details: 3T3-L1 adipocytes viability, higher = more signal
[3] = compound effects on hepatocellular carcinoma cell viability – HepG2, calcein-AM fluorescence, 48 h, basal, profiling panel (AID 1164); details: higher = more signal
[4] = compound effects on multiple myeloma cell viability – MM1S, calcein-AM fluorescence, 48 h, basal, profiling panel (AID 1165); details: higher = more signal;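 also: viability of MM1S multiple myeloma cells under basal unstimulated conditions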
[5] = calcein-AM signal in unstimulated myeloma cells – cell-based, calcein-AM fluorescence, 48 h, PK04 Diversity Set, profiling panel (AID 1166); details: RPMI8226 myeloma viability, higher = more signal;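 also: cells grown under basal conditions without added stimulus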
[6] = JC-1 mitochondrial signal, unstimulated HepG2 cells – cell-based, JC-1 fluorescence, 24 h, 100 nL compound, profiling panel (AID 1167); details: HepG2 mitochondrial potential, higher = more signal
[7] = JC-1 mitochondrial signal, unstimulated adipocytes – cell-based, JC-1 fluorescence, 3T3-L1 adipocytes, 24 h, 100 nL compound, profiling panel (AID 1168); details: JC-1 mitochondrial fluorescence, higher = more signal, called active from +8 up or from −8 down
[8] = JC-1 mitochondrial signal, unstimulated myeloma cells – cell-based, JC-1 fluorescence, RPMI8226, 24 h, 100 nL compound, profiling panel (AID 1169); details: JC-1 mitochondrial potential fluorescence, higher = more signal
[9] = JC-1 mitochondrial signal, unstimulated MM1S myeloma – cell-based, JC-1 fluorescence, 24 h, 100 nL compound, profiling panel (AID 1170); details: MM1S mitochondrial potential, higher = more signal
[10] = resazurin metabolic signal in A549 cells – cell-based, resazurin fluorescence, 24 h, PK04 Diversity Set, profiling panel (AID 1171); details: A549 viability, higher = more signal, called active from +8 up or from −8 down
Also: test concentration not given here.

| SMILES | z-score [1] | z-score [2] | z-score [3] | z-score [4] | z-score [5] | z-score [6] | z-score [7] | z-score [8] | z-score [9] | z-score [10] |
| --- | --- | --- | --- | --- | --- | --- | --- | --- | --- | --- |
| CC(CO)N1C(=O)[C@@H]2[C@H]3C(=O)OCC=C[C@H]3OC23C=CCN(C(C)(C)C)C(=O)[C@@H]13 (stereo not given in full) | -0.0702 | -0.643 | -0.711 | 1.08 | 0.0608 | -0.936 | -0.172 (inactive) | 0.127 | 0.0965 | -0.289 (inactive) |
| COc1ccccc1CN1C(=O)c2ccccc2[C@](Cc2ccccc2I)(C(=O)NCC(F)(F)F)[C@@H]1c1ccc(CO)cc1 | -0.698 | 0.95 | -0.568 | -2.39 | -4.25 | 0.349 | -1.39 (inactive) | -0.68 | -0.176 | 0.12 (inactive) |
| C=CC1c2cc(O)c(OC)cc2CCN1Cc1cc2c(cc1Br)OCO2 (stereo not given) | -3.63 | 1.28 | -4.07 | -3.17 | -4.57 | -2.98 | -0.196 (inactive) | -0.743 | -0.348 | -1.67 (inactive) |
| COc1ccc([Si](C)(C)[C@@H]2[C@@H](CC(=O)N(CCO)Cc3ccccc3)O[C@]3(C(=O)N(Cc4cccc(N5CCOC5=O)c4)c4ccccc43)[C@H]2C)cc1 | -1.23 | 0.836 | -1.64 | -2.66 | -3.51 | -0.0766 | 0.0933 (inactive) | -1.07 | -0.991 | -2.25 (inactive) |
| [N-]=[N+]=NCc1ccccc1C[C@@]1(C(=O)N2CCCCC2)N=C(c2ccc(OCCCO)cc2)O[C@@H]1c1ccccc1 | -1.26 | -0.813 | -2.13 | -3.11 | -4.35 | 0.622 | -0.209 (inactive) | -1.28 | -2.34 | -0.949 (inactive) |
| COC1OC[C@]2(C)[C@H]3C4=C(CN2C(=O)OC(C)(C)C)[C@H](C)C(CO)C(CO)C4CC[C@@H]13 (stereo not given in full) | 0.657 | 0.281 | 1.3 | 0.728 | -0.944 | 2.82 | 0.0682 (inactive) | 0.287 | -1.08 | -0.634 (inactive) |
| CCCCC=C[C@@H](NC(=O)c1ccc(-c2ccccc2)cc1)c1ccccc1 | -1.58 | -0.768 | -1.47 | -0.795 | -2.1 | -4.15 | 0.045 (inactive) | -0.741 | -0.819 | -0.305 (inactive) |
| Cc1ccc(S[C@]2(C(=O)NCC(F)(F)F)CC(=O)N(Cc3ccccc3)[C@@H]2c2ccc(CO)cc2I)cc1 | 0.208 | -0.649 | -0.425 | -1.84 | -2.08 | -1.75 | -0.68 (inactive) | -0.797 | -1.59 | 0.589 (inactive) |
| O=C1O[C@H](c2ccccc2)[C@H](c2ccccc2)N2[C@H]1[C@@H](C(=O)Nc1nc3ccccc3s1)[C@]1(C(=O)Nc3ccc(C#CCCO)cc31)[C@H]2c1ccc(O)cc1 | 0.695 | 0.215 | -0.257 | -2.26 | -3.96 | -3.86 | -0.525 (inactive) | -1.25 | -1.48 | 0.679 (inactive) |
| O=C1N(Cc2ccccc2)c2ccccc2[C@@H]2OC(c3ccc(OCCCO)cc3)=N[C@]12Cc1ccccc1 | -1.43 | 1.24 | -1.98 | -3.26 | -4.42 | -1.11 | 0.983 (inactive) | -1.37 | -0.884 | -1.72 (inactive) |
| CCCCO[C@H]1C[C@H]2C(I)=C[C@@H]1C(=O)[C@]21CO1 | -0.788 | -0.894 | -0.534 | -1.98 | -1.16 | -1.39 | -0.0178 (inactive) | 0.432 | -0.569 | 0.0651 (inactive) |
| C=CCNC(=O)[C@@H]1[C@H]2C(=O)O[C@H](c3ccccc3)[C@H](c3ccccc3)N2[C@H](c2ccc(O)cc2)[C@@]12C(=O)N(C(=O)OCCOC)c1ccc(C#CC3(O)CCCCCC3)cc12 | 0.0287 | 0.284 | 0.446 | 0.362 | 0.895 | 0.577 | 0.8 (inactive) | 0.244 | -0.432 | 0.395 (inactive) |
| CCOC(=O)C1=CC[C@@H](c2ccc(OCc3ccccc3)c(OC)c2)N(S(=O)(=O)c2ccc(C)cc2)[C@H]1c1ccc(SC)cc1 | -0.568 | 0.211 | 0.355 | -0.821 | -0.906 | 1.37 | -1.14 (inactive) | 0.419 | -0.598 | 1.33 (inactive) |
| COCCOC(=O)N1C(=O)[C@@]2(c3cc(C#CC4=CCCCC4)ccc31)[C@H](C(=O)N1CCCCCCC1)[C@H]1C(=O)O[C@H](c3ccccc3)[C@H](c3ccccc3)N1[C@@H]2c1ccc(O)cc1 | 0.868 | 0.936 | 0.474 | -0.625 | -0.593 | -0.239 | 1.02 (inactive) | -0.386 | -0.272 | -1.09 (inactive) |
| O=C1NC(=O)C2C1C=CC(C(O)c1cccc3ccccc13)N2Nc1ccc(Cl)cc1Cl (stereo not given) | -2.6 | -0.132 | -2.76 | -3.71 | -4.17 | -4.07 | -1.1 (inactive) | -0.962 | -0.213 | -0.993 (inactive) |
| CN1C(=O)C2C=CC(C(O)c3cccc4ccccc34)N(N3CCCCC3)C2C1=O (stereo not given) | -0.866 | -0.576 | -0.776 | -1.21 | -0.493 | -1.79 | -1.53 (inactive) | 0.776 | -0.382 | 0.294 (inactive) |

| SMILES | z-score [1] | z-score [2] | z-score [3] | z-score [4] | z-score [5] | z-score [6] | z-score [7] | z-score [8] | z-score [9] | z-score [10] |
| --- | --- | --- | --- | --- | --- | --- | --- | --- | --- | --- |
| CN1C(=O)C2C=CC(C(O)c3cccc(O)c3)N(Nc3ccccc3)C2C1=O (stereo not given) | -0.501 | -0.58 | -0.333 | -1.58 | -1.67 | -0.579 | 0.548 (inactive) | -0.419 | -0.179 | 0.0494 (inactive) |
| CC(C)(C)OC(=O)CC[C@@]1(C(=O)NCc2ccccc2)N=C(c2ccc(OCCCO)cc2)O[C@@H]1c1ccccc1N=[N+]=[N-] | -0.365 | 1.55 | -0.258 | -1.68 | -1.41 | 0.515 | 1.35 (inactive) | -1.01 | 0.24 | -0.682 (inactive) |
| Cc1cc(C)c(C(O)C2C=CC3C(=O)N(c4ccccc4)C(=O)C3N2Nc2ccc(C(C)C)cc2)c(C)c1 (stereo not given) | -0.314 | 0.669 | 0.273 | -0.0101 | -0.792 | -1.37 | -1.13 (inactive) | -0.698 | 0.19 | -1.72 (inactive) |
| NC(=O)NCC#Cc1ccc2c(c1)[C@]1(C(=O)N2)[C@H](C(=O)NC[C@H](O)c2ccccc2)[C@H]2C(=O)O[C@H](c3ccccc3)[C@H](c3ccccc3)N2[C@@H]1c1ccc(OCCO)cc1 | -0.313 | 0.468 | 0.0249 | -0.254 | 1.25 | -2.05 | -0.183 (inactive) | -1.1 | -0.642 | 0.818 (inactive) |
| C=CCC(OC(C)=O)[C@@H]1[C@@H](N(Cc2cccc3ccccc23)C(=O)Cc2ccc(F)cc2)c2cc(OCCCO)ccc2N1C(=O)c1ccc2ccccc2n1 (stereo not given in full) | -0.359 | 0.389 | -0.117 | 0.866 | -0.381 | 1.69 | -0.109 (inactive) | 0.515 | -0.669 | 0.067 (inactive) |
| CCOC(=O)C[C@H]1[C@H](OC(=O)c2ccccc2-c2ccccc2)[C@@H](NC(=O)c2ccc(-c3ccccc3)cc2)c2cc(OCCCO)ccc2N1C(=O)c1ccc2ccccc2n1 | -0.137 | -0.163 | 0.336 | 0.402 | -0.485 | -0.149 | 1.18 (inactive) | 0.0491 | -0.63 | 0.524 (inactive) |
| C=C(COC)C(=O)CC[C@@H](OC(=O)c1cccnc1)c1ccc(OCCO)cc1 | -0.1 | -0.486 | -0.419 | -2.55 | -1.29 | -1.89 | 0.42 (inactive) | 0.829 | -0.374 | -0.284 (inactive) |
| O=C1NC(=O)C2C1C=CC(C(O)c1ccco1)N2Nc1ccccn1 (stereo not given) | -0.291 | -0.0855 | -0.125 | -0.0456 | -0.529 | -1.33 | -0.688 (inactive) | 0.127 | -0.154 | -0.974 (inactive) |
| CCOc1cc(C(O)C2C=CC3C(=O)N(C)C(=O)C3N2Nc2ccccc2)ccc1O (stereo not given) | -0.157 | -0.0778 | -0.243 | -2.21 | -0.429 | -1.48 | -0.725 (inactive) | -0.868 | -0.536 | -0.0004 (inactive) |
| CC(C)(C)N1CC=CC23O[C@@H]4C=CCCOC(=O)C4[C@H]2C(=O)N(CCO)[C@@H]3C1=O (stereo not given in full) | -0.708 | -0.358 | -0.811 | 0.18 | 0.608 | -0.405 | -1.46 (inactive) | 0.168 | -0.132 | -0.693 (inactive) |
| Cc1ccc(S[C@]2(C(=O)NCC(F)(F)F)CC(=O)N(Cc3ccccc3C(F)(F)F)[C@@H]2c2ccc(CO)cc2I)cc1 | 1.45 | -0.438 | 0.707 | -1.56 | -1.71 | 0.16 | 0.0898 (inactive) | -0.597 | -2.22 | 0.328 (inactive) |
| Cc1ccccc1C(O)C1C=CC2C(=O)N(C)C(=O)C2N1N(c1ccccc1)c1ccccc1 (stereo not given) | -0.665 | -1.41 | 0.655 | -0.967 | 0.0748 | 0.02 | -0.41 (inactive) | -0.217 | -0.41 | -0.191 (inactive) |
| C=C(COC)/C(=C/C[C@H](OC(=O)c1ccncc1)c1ccccc1OCCO)c1cnc2ccccc2c1 | 0.265 | 0.688 | -0.693 | -2.28 | -0.533 | 1.23 | -0.296 (inactive) | -0.32 | -0.0279 | 2.05 (inactive) |
| COc1cc(CO)cc(I)c1O[C@H]1C=C(C(=O)NCCO)C[C@@H](NCc2ccc(F)cc2)[C@@H]1O | 0.56 | 0.385 | 2.22 | -2.35 | -0.456 | 0.871 | -0.389 (inactive) | -0.251 | -2.07 | -0.183 (inactive) |
| O=C(NCc1ccccc1)[C@@H]1c2ccccc2C(=O)N(Cc2ccccc2C(F)(F)F)[C@H]1c1ccc(CO)cc1 | 0.369 | 0.275 | 1.53 | 0.0209 | -0.133 | 2.36 | -0.182 (inactive) | 0.744 | -0.962 | -0.307 (inactive) |
| Cc1ccc(S[C@]2(C(=O)NCC(F)(F)F)CC(=O)N(C3CCCCC3)[C@@H]2c2ccc(CO)cc2I)cc1 | 0.335 | 0.66 | 0.133 | -2.65 | -1.91 | -0.807 | -0.482 (inactive) | -0.445 | 0.176 | 0.741 (inactive) |
